Sampled rows, rich in hits. Any-hit rate of the full collection: about 1.8%.
GLP1R cytotox – cytotoxicity in counter-screen for GLP-1R inverse agonists | HEK293 cAMP-luciferase reporter cells, luminescence, 24 h | Potency, µM (series often up to 38.3 µM), actives largely listed as inhibitors | 0.13% of 410,000 active;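 further: loss of luciferase light is scored as toxicity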
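Here, cytotoxicity is scored as loss of luminescence. The MLSMR collection was tested on cells seeded in medium containing 10% Nu serum, with a 24 hr compound exposure preceded by 12 hours of culture.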
Tb PFK inh – T. brucei PFK enzyme inhibition | O15648 | T. brucei PFK, ADP-Glo luminescence | Potency, µM (top dose mostly 57.5 µM), hits mostly inhibitors | 0.17% of 330,000 active; further: nearly all actives have a fitted effect of over 60% in size
Target sequence (O15648 whole entry, looked up): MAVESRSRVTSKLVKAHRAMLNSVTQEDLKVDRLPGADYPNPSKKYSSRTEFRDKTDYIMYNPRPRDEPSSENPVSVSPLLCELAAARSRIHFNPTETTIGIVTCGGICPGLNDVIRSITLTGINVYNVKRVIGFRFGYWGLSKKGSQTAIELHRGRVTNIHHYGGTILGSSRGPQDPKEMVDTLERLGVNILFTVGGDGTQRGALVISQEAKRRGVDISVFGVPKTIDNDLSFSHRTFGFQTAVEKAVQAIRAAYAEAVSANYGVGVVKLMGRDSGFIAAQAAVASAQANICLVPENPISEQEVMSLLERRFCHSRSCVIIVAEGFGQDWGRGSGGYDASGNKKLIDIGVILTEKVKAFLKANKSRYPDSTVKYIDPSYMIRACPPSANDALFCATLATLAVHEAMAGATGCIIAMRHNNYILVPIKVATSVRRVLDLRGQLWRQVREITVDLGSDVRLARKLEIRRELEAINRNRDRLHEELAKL
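Compounds were pin-transferred as a titration series up to 57 uM into substrate buffer (0.5 mM F6P, 0.1 mM ATP, pH 8.0), then 1.25 nM PFK was added and reactions ran 45 min before ADP-Glo detection.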
Tb PGK inh – blocks T. brucei phosphoglycerate kinase; P07378; PGK/GAPDH coupled, Kinase-Glo luminescence, 60 min; Potency, µM (top dose mostly 57.5 µM), most hits filed as inhibitors; 0.043% of 380,000 active; AID 602233; further: nearly all actives have a fitted effect of over 60% in size
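Recombinant glycosomal PGK reaction used 1,3-bisphosphoglycerate generated in-well by GAPDH (100nM final) in 100mM TEA pH 7.6, 5mM MgCl2, 0.01% Tween-20. After 60 minutes at room temperature, ATP was read by Kinase-Glo Plus luminescence end-point.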
GLP-1R inv ag – acts as inverse agonist at human GLP-1 receptor | HEK293 GLP-1R CRE-luciferase, luminescence, 24 h; GLP-1R form is constitutively active | 1.6% of 410,000 active | Potency, µM (highest dose often 38.3 µM), hits mostly inhibitors | AID 624417; further: nearly all actives have a fitted effect of over 55% in size
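HEK293 cells stably co-expressing constitutively active GLP-1R and a cAMP-responsive luciferase reporter were seeded in DMEM with 10% Nu serum, given compounds after 12 h, and incubated 24 h at 37 deg C. Luminescence was then read.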
Pin1 inh – inhibitors of human Pin1 | Q13526 | Pin1 FP peptide displacement, HiFluor488, 10 min | Potency, µM (highest dose often 115 µM), actives largely listed as inhibitors | 0.009% of 390,000 active | AID 504891; active means well fitted inhibition curve with a large enough effect in the polarisation, with a control signal flat, not every such curve was filed as active; inconclusive means small, poorly fitted or top-dose-only effect, or effect the other way, or a change in a side signal; inactive means no such curve, though single readings can be large or run the other way; the % refers to the polarisation
Target sequence (Q13526 whole entry, looked up): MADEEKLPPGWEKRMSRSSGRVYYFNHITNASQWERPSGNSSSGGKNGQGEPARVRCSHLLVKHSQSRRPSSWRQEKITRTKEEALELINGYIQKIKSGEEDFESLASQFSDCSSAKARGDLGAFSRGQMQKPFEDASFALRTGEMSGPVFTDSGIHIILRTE
GLP1R ag – agonists of human GLP-1 receptor; Potency, µM (doses to about 45.6 µM), usual class: activators; 0.007% of 380,000 active; HEK293 GLP-1R CRE-luciferase, luminescence, 4-6 h; cells express a hypersensitive GLP-1R form
A number is an active result; - = inactive; ? = inconclusive; . = no result shown; [ ] = another dose, or the depositor's remark. Unless noted, the call rests on the fitted dose curve; in most records, active means well fitted curve in the direction sought with a large enough effect; inconclusive means small, poorly fitted or top-dose-only effect, or another doubt; inactive means no such curve, though single readings can be large; an effect the other way counts as inactive or inconclusive.

SMILES	GLP1R cytotox	Tb PFK inh	Tb PGK inh	GLP-1R inv ag	Pin1 inh	GLP1R ag
CCC(=O)NC(c1ccc2c(c1)OCO2)c1cc(Cl)c2cccnc2c1O (stereo not given)	.	.	.	.	-	.
O=c1c2ccccc2nc2sc(Nc3cccc(N4CCNCC4)c3)nn12	.	.	.	.	-	.
CCCCN1CC(COCc2ccccc2)Oc2ccccc2S1(=O)=O (stereo not given)	-	-	-	11.2µM	-	-
COc1ccc(OC)c(NC(=O)c2cc3c(=O)n4cccc(C)c4nc3n2C)c1	-	.	-	-	-	.
CC1(C)N=C(N)N=C(N)N1c1ccc(Cl)cc1	.	.	.	.	.	-
Cn1c(=O)n(C/C=C/c2ccccc2)c(=O)c2c1nc1n2CCN1c1ccccc1	-	.	-	-	-	.
OC(COc1c(F)cc(Br)cc1F)CN1CCc2ccccc2C1 (stereo not given)	-	-	-	?	-	-
CC1CCN(C(=O)c2cc3c(ccc4ccccc43)o2)CC1	-	-	-	10µM	-	-
COc1ccc(-n2ncc3c(NCCC4=CCCCC4)ncnc32)cc1	-	.	-	-	-	.
CCN(CC(=O)Nc1cc(S(=O)(=O)N2CCCCC2)ccc1Cl)Cc1ccccc1	-	-	-	5.62µM	-	-
CCOC(=O)[C@H]1[C@H]2COc3cc(OC)ccc3[C@@H]2N2C(=O)CN(CCc3c[nH]c4ccccc34)C(=O)[C@@]12C	-	-	-	-	-	-
C=CCc1ccccc1OCC(O)CN1CCN(c2ccccc2F)CC1 (stereo not given)	-	-	-	10µM	-	-
COCCCNC(=O)Cn1c(=O)n(-c2ccc(Cl)cc2)c(=O)c2c3c(sc21)CCCCC3	-	.	-	-	-	-
Cc1ccc(C)c(N2CCN(CCCNC(=O)c3ccc4nc(N5CCCCC5)sc4c3)CC2)c1	-	.	-	-	-	.
CCN(CC)c1nc(-c2ccccn2)nc(-c2ccccc2)c1C#N	?	-	-	13µM	-	-
COc1cccc(CNC(=O)CCc2c(C)nn(-c3ccc(N4CCOCC4)nn3)c2C)c1	-	.	-	-	-	.
Cc1cccc(N2CCN(C(=O)C3CCCCC3)CC2)c1C	-	-	-	10µM	-	-
COCC(=O)Nc1nc2ccccc2s1	-	.	-	-	-	-
CCOC(=O)Cn1nc(-c2ccc(F)cc2)cc(Cc2ccccc2)c1=O	-	-	-	11µM	-	-
CCOC(=O)C1CCN(C(=O)c2cc3c(ccc4ccccc43)o2)CC1	-	-	-	-	-	-
CC(=O)NCc1cc(Cl)c2cccnc2c1O	.	-	.	.	.	.
CC(C)(C)CC(C)(C)c1ccc(O)c(CN2CCN(CCC#N)CC2)c1	-	-	-	11µM	-	-
CCN(CC)CCNC(=O)c1ccc(NC(=O)c2cn(-c3ccc(F)cc3)nc2-c2cccc(OC)c2)cc1	?	-	-	8.9µM	-	-
CCNC(=O)c1cccc(NC(=O)c2cc(C3CC3)nc3c2cnn3C(C)C)c1	-	-	-	10µM	-	-
COc1cccc(C(=O)NCCSc2ccc(F)cc2)c1	-[7.66 µM]	-	-	-[7.66 µM]	-	-
SMILES	GLP1R cytotox	Tb PFK inh	Tb PGK inh	GLP-1R inv ag	Pin1 inh	GLP1R ag
CN1CCN(CC(=O)N2c3ccccc3C(C)(c3ccccc3)CC2(C)C)CC1 (stereo not given)	-	-	-	10µM	-	-
COc1ccc(C(C)C)cc1S(=O)(=O)NCCc1c(C)[nH]c2ccc(C)cc12	-	.	-	11.2µM	-	.
O=C(NC(NC(=O)c1ccccc1)c1cccc([N+](=O)[O-])c1)c1ccccc1	-	-	-	-	-	-
COc1ccc(NC(=O)C(C(C)C)N2Cc3ccccc3C2=O)cc1 (stereo not given)	-	.	-	-	-	.
COc1ccc2c(c1)CC(N1CCN(C)CC1)c1cc(OC)ccc1S2 (stereo not given)	?	.	-	2.5µM	-	-
Cc1ccc(NS(=O)(=O)c2ccc3ccccc3c2)cc1C	.	.	.	.	-	.
COC(=O)c1nc(NC(=S)NC(=O)c2cccs2)sc1C	-	-	-	-	-	-
COc1ccc(C2Nc3ccccc3C(=O)N2C2CCCC2)cc1COc1ccc(NC(C)=O)cc1 (stereo not given)	.	.	.	.	-	.
O=C1/C(=C\c2ccc(O)c(O)c2)SC(=S)N1Cc1ccccc1	10µM	?	-	?	?	-
CCC1CCCCN1CCCNC(=O)C(C)n1nc(C)c2sc3ccccc3c2c1=O (stereo not given)	?	-	-	7.9µM	-	-
CC(C)(Oc1ccc(Cl)cc1)C(=O)NCC(c1ccco1)N1CCCCC1 (stereo not given)	-	-	-	8.91µM	-	-
CCc1ccc(NC(=O)N2CCN(Cc3nc4ccc(C)cc4o3)CC2)cc1	-	.	-	?	-	.
CC1(C)CC2CC(C)(CN2S(=O)(=O)c2cccc(C(=O)O)c2)C1 (stereo not given)	-	-	-	-	-	-
CC(=O)n1cc(N(C(=O)CCl)c2ccc([N+](=O)[O-])cc2)c2ccccc21	?	-	-	?	?	-
C=CCn1c(C)c(C(C)=O)c(N2CCN(C(c3ccccc3)c3ccccc3)CC2)nc1=S	?	-	-	7.08µM	?	-
CCCCC(CC)CNC(=O)Cc1ccc(-n2c(=O)[nH]c3ccccc3c2=O)cc1 (stereo not given)	-	.	-	?	-	.
CC(=O)n1cc(N(C(=O)CCl)c2ccccc2)c2ccccc21	?	-	-	3.55µM	-	-
C[C@@]12C(=O)OC(=O)[C@]1(C)C1CCC2O1	?	-	-	1.78µM	-	-
C[C@@H](CO)NC(=O)c1ccc2c3n(nc2c1)-c1ccccc1CO3	-	-	?	3.5µM	-	-
C=CCNC(=O)c1onc(CSc2ccc(Cl)cc2)c1C(=O)NCC=C	?	-	-	13µM	-	-
C=C1CC2C3C=C(C)C4=CC(=O)CCC4(C)C3CCC2(C)[C@@]1(OC(C)=O)C(C)=O (stereo not given in full)	.	.	.	.	.	-
COc1ccc(C(CNC(=O)c2cccc(S(=O)(=O)Nc3ccc(F)cc3)c2)N2CCCC2)cc1 (stereo not given)	-	.	-	10µM	-	-
Cc1ccc(S(=O)(=O)Nc2cccc(C(=O)NC3CCN(Cc4ccccc4)CC3)c2)cc1F	?	-	-	?	-	-
CCCCCCC(=O)NC(Nc1ccc(S(N)(=O)=O)cc1)C(Cl)(Cl)Cl (stereo not given)	-	-	-	8.9µM	-	-

Source: PubChem BioAssay (National Center for Advancing Translational Sciences (NCATS))
